# LAP4 TOR yeast: yeast TOR pathway LAP4-GFP modulation; S. cerevisiae LAP4-GFP multiplex, flow cytometry GFP, 3 h; median GFP as percent of DMSO wells; 0.34% of 320,000 active; GFP response vs DMSO, % at 10 µM;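 active means GFP response vs DMSO above a set limit, about the screen mean plus 3 SD, cut at about 150% in these data; inconclusive means under 70 cell events counted for the yeast strain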
# RPL19A-GFP yeast: yeast TOR pathway RPL19A-GFP modulation | S. cerevisiae RPL19A-GFP strain, flow cytometry, 3 h; stronger effect = lower value | percent response vs DMSO, % at 10 µM | 0.3% of 330,000 active;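 active means percent response vs DMSO below 50%; inconclusive means fewer than 70 events counted for the yeast strain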;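 further: median channel GFP fluorescence of the barcoded RPL19A-GFP strain; ratio of sample median GFP to plate DMSO average so 100% = DMSO; lower means less RPL19A-GFP as with rapamycin TOR inhibition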
# CIT2-GFP yeast: alters CIT2-GFP fluorescence in TOR pathway yeast screen; S. cerevisiae CIT2-GFP strain, flow cytometry, 3 h; 100 means same as DMSO wells; GFP response vs DMSO, % at 10 µM; 0.065% of 320,000 active; AID 2029;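 active means GFP response relative to DMSO above a set limit, near the screen mean plus 3 SD, cut at about 150% in these data; inconclusive means Fewer than 70 cells measured for a yeast strain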;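 further: ratio of well median GFP fluorescence to mean of DMSO wells on the plate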
# AGP1-GFP MLPCN: yeast TOR pathway AGP1-GFP modulation. S. cerevisiae AGP1-GFP multiplex flow cytometry, 3 h; GFP as percent of DMSO wells. GFP response vs DMSO, % at 10 µM. 0.02% of 320,000 active. AID 2066;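 active means GFP response relative to DMSO above a set limit, near screen average plus 3 SD, cut at about 150% in these data; inconclusive means fewer than 70 cells counted for the yeast strain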;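 further: median GFP channel fluorescence of the gated AGP1 strain per well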
# MEP2 TOR yeast: yeast TOR pathway MEP2-GFP modulation | S. cerevisiae MEP2-GFP strain, flow cytometry GFP, 3 h; 100% = DMSO control level | GFP response vs DMSO, % at 10 µM | 0.51% of 330,000 active;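 active means GFP response versus DMSO above a set limit, roughly screen mean plus 3 SD, cut at about 180% in these data; inconclusive means fewer than 70 cells counted for a yeast strain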;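 further: median GFP fluorescence of the barcode-gated MEP2-GFP cells per well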
# An asterisk follows results filed as active; ? = inconclusive; nt = not tested or not shown; ! = not confirmed by another sample; [ ] = remark or other dose. Compounds with a hit are over-represented: about 0.93% of the library has one in this group of screens.
SMILES,LAP4 TOR yeast,RPL19A-GFP yeast,CIT2-GFP yeast,AGP1-GFP MLPCN,MEP2 TOR yeast
O=C(COc1ccc(Cl)cc1)NCCS(=O)(=O)N1CCN(c2ccccc2F)CC1,96.4,97.0,102.8,97.5,102.1
CC(=O)N=c1c(C#N)cc2c(=O)n3ccccc3nc2n1CCCOC(C)C,109.8,93.4,112.1,114.1,85.6
CCOc1ccc(C(=O)Nc2c(C(=O)N3CCC(N4CCCCC4)CC3)oc3ccccc23)cc1,83.9,95.9,96.2,90.1,99.0
Fc1ccc(CNc2ncccn2)cc1,60.4,29.7*[may fluoresce violet],?,?,189.9*[may fluoresce violet]
N#C/C(=C\c1c(N2CCCCC2)nc2ccccn2c1=O)C(=O)NC1CCS(=O)(=O)C1 (configuration not stated),85.0,53.5,?,28.3,260.1*[may fluoresce violet]
COc1ccc(/C=C/C(=O)C2CC2)cc1COc1c(C)cccc1C,115.1,41.6*[may fluoresce violet],?,?,91.8
O=C1NC(=Nc2ccccc2)SC1(CO)CO,107.1,101.8,113.2,102.5,117.3
Cc1ccc(/C=C2/NC(=O)N(Cc3ccccc3)C2=O)o1,172.3*,101.9,95.8,96.1,97.7
O=C(Oc1ccccc1N1C(=O)C2CCCCC2C1=O)c1ccccc1 (configuration not stated),83.8,103.1,110.7,105.0,106.0
O=C(Nc1ccc([N+](=O)[O-])cc1)c1ccccc1F,91.3,105.6,98.8,97.2,103.4
COc1ccc(S(N)(=O)=O)cc1C(=O)OCCCOc1ccc(F)cc1,96.0,103.7,102.9,102.0,107.3
CCCc1cc(=O)oc2c(CN3CCCC3)c(O)c(Cl)cc12,94.5,91.8,99.9,77.7,108.7
Cc1cc(O)c2c(-c3ccccc3)cc(=O)oc2c1,91.4,45.1*[may fluoresce violet],?,?,265.8*[may fluoresce violet]
CCCCn1cc(S(=O)(=O)c2ccccc2)c(=O)c2cc(C)ccc21,113.9,39.6*[may fluoresce violet],?,?,258.3*[may fluoresce violet]
COc1cccc(N=CC2=C(O)CCCC2=O)c1,106.1,93.2,92.3,99.0,101.7
COc1cccc(NC(=O)CN2CCN(S(=O)(=O)c3ccc(C(C)C)cc3)CC2)c1,76.5,39.5*[may fluoresce violet],?,?,118.5
Cn1c(N2CCCC2)nc2c1c(=O)n(Cc1ccc(Cl)cc1)c(=O)n2C,161.9*,99.3,71.9,99.8,99.1
O=C1c2cccc3c(N4CCCCC4)ccc(c23)C(=O)N1c1ccccn1,104.5,102.0,101.2,96.1,107.5
CCNC(=O)NC(=O)CSc1nc2ccccc2n1CC(C)C,84.2,41.9*[may fluoresce violet],?,62.8,388.2*[may fluoresce violet]
O=C(OCCCOC(=O)c1ccc(Br)o1)c1ccc(Br)o1,158.2*,100.9,78.5,107.6,107.3
Cc1ccc(C)c(-n2c(Cc3cc(=O)[nH]c(=O)[nH]3)nnc2SCC(=O)NCC2CCCO2)c1 (configuration not stated),73.6,23.1*[may fluoresce violet],?,?,233.9*[may fluoresce violet]
O=C(Nc1cccc(C(=O)N2CCOCC2)c1)c1ccc([N+](=O)[O-])cc1,92.1,100.4,96.7,99.3,96.8
Cc1ccc(F)cc1NC(=O)N1CCNC(=O)C1CC(=O)Nc1cc(Cl)ccc1Cl (configuration not stated),117.5,90.8,153.8*[may fluoresce green],114.9,103.1
O=c1c2ccccc2n(CC(O)CN2CCCCC2)c2ccccc12 (configuration not stated),76.2,31.6*[may fluoresce violet],?,?,168.8
CCOC(=O)Nc1c2ccccc2nc2ccccc12,89.4,74.9,?,12.6,206.9*[may fluoresce violet]
SMILES,LAP4 TOR yeast,RPL19A-GFP yeast,CIT2-GFP yeast,AGP1-GFP MLPCN,MEP2 TOR yeast
Cn1ccc(NC(=O)c2ccc(Cl)cc2Cl)n1,97.7,95.3,88.3,93.7,94.7
Cc1ccc(S(=O)(=O)NNC(=O)c2sc(NS(=O)(=O)c3ccccc3)nc2C)cc1,85.0,57.1,?,?,493.8*[may fluoresce violet]
Cc1cc(=O)c(C(=O)Nc2cccc(C(=O)NC3CC3)c2)nn1-c1ccccc1Cl,100.8,97.9,99.8,104.8,101.0
Cc1cccn2c(=O)c3cc(C(=O)NCC4CCCO4)c(=N)n(Cc4cccnc4)c3nc12 (configuration not stated),?,12.1*[may fluoresce violet],?,?,?
Cc1cccc(OCc2nc(-c3ccc(Br)o3)no2)c1,117.2,91.1,85.5,101.7,91.3
CN1CCN(S(=O)(=O)c2cccc(C(=O)Nc3ccc(Br)cc3Br)c2)CC1,130.4,110.0,105.0,107.1,144.8
COc1cc(C)c(C)cc1S(=O)(=O)N1CCCCC1c1cccnc1 (configuration not stated),115.1,90.8,68.5,95.7,206.9*
CCc1cc(=O)oc2c(CNCc3ccccc3F)c(O)c(Cl)cc12,87.7,66.2,?,?,228.6*[may fluoresce violet]
Cc1cc(C)c2c(N)c3cccc(C)c3nc2n1,94.5,61.8,?,25.1,321.8*[may fluoresce violet]
COc1cc(-c2nnc(SCC(=O)c3ccccc3)o2)cc(OC)c1OC,109.6,92.3,92.2,91.2,97.0
Cc1nn(C)c(C(=O)Sc2ccccc2)c1[N+](=O)[O-],129.1,101.2,96.5,109.7,99.1
Oc1c(Br)cc(Br)cc1C=NCc1ccccc1,151.3*,100.9,79.6,93.3,97.2
COc1ccc(CCC(C)NCCc2ccc(Cl)cc2Cl)cc1 (configuration not stated),107.0,103.2,106.3,107.1,114.5
Cc1ccc(NC(=O)c2cc(-c3ccc(C)o3)nc3ccccc23)cc1,101.8,95.8,94.5,98.2,101.0
Cc1ccc2nc(NCc3ccc(F)cc3)c3nncn3c2c1,111.5,31.6*,92.3,90.0,152.3
O=C(CSc1nnc(COc2ccc(Cl)cc2)o1)NC1CC2CCC1C2 (configuration not stated),76.3,64.1,?,18.8,252.7*[may fluoresce violet]
CCN(CC)Cc1c(C(=O)N/N=C/c2ccccn2)nnn1-c1nonc1N,89.8,54.6,?,19.1,295.2*[may fluoresce violet]
COc1ccc(CN2CCC(C(=O)Nc3ccc(Oc4cccnc4)cc3)CC2)c(C)c1C,107.6,103.5,101.2,110.1,99.3
COc1ccc(OCc2nnc(SCC(=O)Nc3nnc(C4CC4)s3)n2C)cc1,101.2,104.8,107.1,106.0,104.3
O=C(NCCO)c1c(O)c2cccc3c2n(c1=O)CC3,85.9,89.0,100.5,93.3,91.6
CCC(C)(C)n1nnnc1C(c1ccc(O)c(OC)c1)N1CCc2ccccc2C1 (configuration not stated),106.3,90.0,151.9*,119.6,102.5
Cc1cccn2c(=O)c(/C=C(\C#N)C(=O)NC3CCS(=O)(=O)C3)c(Oc3ccc(F)cc3)nc12 (configuration not stated),97.8,98.8,103.4,103.1,92.3
Brc1ccc(CNc2ccc3ncccc3c2)cc1,97.9,99.3,101.6,94.3,99.6
COc1ccc(NC(=O)c2cc(S(=O)(=O)N3CCCC3)ccc2C)cn1,121.9,108.3,100.7,107.1,127.3

# Assay outcomes as filed in PubChem BioAssay.
